High-throughput results (PubChem BioAssay)
SW480 rereplic – induces DNA re-replication in SW480 colon adenocarcinoma cells; SW480 DNA re-replication, Hoechst DNA content imaging, 48 h; Potency, µM (titrated, usually from 46.1 µM), for the others: top-dose re-replication activation, most hits filed as activators; 1.8% of 340,000 active; also: % of control where 0% means no effect; nearly all actives have a fitted effect of over 55% in size
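SW480 cells exposed to compounds for 48 hr at 37 C, 5% CO2, then Hoechst-stained 40 min. Nuclear DNA content imaged by fluorescence scanning (405 nm excitation, 500-530 nm emission); re-replication scored as increased high-intensity nuclei.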
12-LOX inh – ALOX12 (human) lipoxygenase inhibition. purified 12hLO, xylenol orange hydroperoxide absorbance. AID 1671190. Potency, µM (doses to about 108 µM), for inactives: at the top dose activity change, negative = inhibition, usual class: inhibitors. 1.1% of 580,000 active; also: % is scaled to controls: 0 for no effect and ±100 for the full control effect
Target sequence (P18054 whole entry, looked up): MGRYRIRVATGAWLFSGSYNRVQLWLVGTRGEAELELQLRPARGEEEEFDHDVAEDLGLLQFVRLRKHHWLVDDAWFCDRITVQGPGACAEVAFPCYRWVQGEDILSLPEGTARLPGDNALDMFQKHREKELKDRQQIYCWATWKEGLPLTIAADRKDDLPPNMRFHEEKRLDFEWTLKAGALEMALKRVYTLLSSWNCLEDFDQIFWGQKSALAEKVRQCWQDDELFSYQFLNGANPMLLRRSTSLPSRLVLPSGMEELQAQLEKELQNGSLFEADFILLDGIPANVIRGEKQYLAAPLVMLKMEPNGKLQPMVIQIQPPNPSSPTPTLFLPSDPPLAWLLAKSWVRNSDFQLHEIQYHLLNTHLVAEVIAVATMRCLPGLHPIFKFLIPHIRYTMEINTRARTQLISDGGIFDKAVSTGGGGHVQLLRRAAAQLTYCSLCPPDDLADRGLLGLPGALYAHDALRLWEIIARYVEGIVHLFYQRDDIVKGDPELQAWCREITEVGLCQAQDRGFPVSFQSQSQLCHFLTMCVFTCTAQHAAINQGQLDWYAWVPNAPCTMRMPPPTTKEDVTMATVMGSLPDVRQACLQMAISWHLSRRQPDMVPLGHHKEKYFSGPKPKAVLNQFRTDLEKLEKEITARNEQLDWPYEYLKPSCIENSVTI
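Hydroperoxide product was detected by ferrous iron/xylenol orange as the 573 to 405 nm absorbance ratio. Arachidonic acid at 40 uM (final) was turned over for 30 min at room temperature by 150 nM human 12hLO, pH 7.0 Hepes buffer, after 15 min compound preincubation.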
KB-V1 cytotox – KB-V1 MDR subline cytotoxicity. KB-V1 MDR cells viability, CellTiter-Glo, 72 h. Potency, µM (top dose mostly 46.1 µM), usual class: cytotoxic. 3.4% of 400,000 active. AID 1347076; also: % is scaled to controls: 0 for no effect and ±100 for the full control effect; nearly all actives have a fitted effect of over 60% in size
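qHTS viability screen in drug-selected KB-V1 MDR cells: 72 h compound treatment at 37 degrees C, ATP luminescence end point.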
KB-3-1 cytotox – kills parental KB-3-1 adenocarcinoma cells | KB-3-1 viability, CellTiter-Glo ATP luminescence, 72 h | AID 1347075 | Potency, µM (highest dose often 46.1 µM), usual class: cytotoxic | 1.4% of 400,000 active; also: % is scaled to controls: 0 for no effect and ±100 for the full control effect; nearly all actives have a fitted effect of over 60% in size
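Screening of KB-3-1 cells (DMEM, 10% FBS, phenol-red free) ran from lowest to highest compound concentration; after 72 h at 37 °C viability was read luminescently and curves fitted.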
PINK1 modulator – changes PINK1 expression; PINK1 immunofluorescence, high-content cytometry, 24 h; Potency, µM (doses to about 76.6 µM), without a hit: at the highest dose activation (PINK1 increase), most hits filed as activators; 0.2% of 410,000 active; active = well fitted activation curve with a large enough effect; inconclusive = small, poorly fitted or top-dose-only effect; cell line not stated here; also: % of control where 0% means no effect; nearly all actives have a fitted effect of over 65% in size
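Measures PINK1 amount and localization on or inside mitochondria by immunofluorescence. Stable cells get compounds at 5 concentrations for 24 hours before fixation and staining; CCCP controls included.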
MCF10A rereplic – inducers of DNA re-replication in MCF 10A breast cells. MCF 10A DNA re-replication, Hoechst nuclear intensity, 48 h. 2.9% of 350,000 active. Potency, µM (series often up to 46.1 µM), for inactives: at the top dose activity, positive = re-replication, actives largely listed as activators; also: % of control where 0% means no effect; nearly all actives have a fitted effect of over 50% in size
* = called active by the depositor; [ ] = another dose, or the depositor's remark. Rows were chosen to be rich in hits. Some 5.8% of all compounds tested hit in one or more screens of this group. Unless noted, calls follow the shape of the dose curve; as a rule, active = well fitted curve in the direction sought with a large enough effect; inconclusive = small, poorly fitted or top-dose-only effect, or another doubt; inactive = no such curve, though single readings can be large; an effect the other way counts as inactive or inconclusive. Potency is read from the fitted curve at half-maximal effect.

How did COc1cc(Nc2nc(SCC#N)nc3ccccc23)cc(OC)c1OC do in these assays?
SW480 rereplic: -6%; 12-LOX inh: 1%; KB-V1 cytotox: 21µM*; KB-3-1 cytotox: inactive; PINK1 modulator: -4%[38.3 µM]; MCF10A rereplic: -5%

Results for CSc1c(Cl)c(Cl)c(Cl)c(Cl)c1Cl ?
12-LOX inh: 4%[176 µM]

Results for CNC(=O)c1cc(Oc2ccc(NC(=O)Nc3ccc(Cl)c(C(F)(F)F)c3)cc2)ccn1 ?
SW480 rereplic: inconclusive; 12-LOX inh: 11%; KB-V1 cytotox: inconclusive; KB-3-1 cytotox: inconclusive; PINK1 modulator: 13%; MCF10A rereplic: 16µM*

How did CCOC(=O)/C=C/C(=O)OCC(=O)Nc1cccc(Cl)c1Cl do in these assays?
SW480 rereplic: -4%; 12-LOX inh: -7%; KB-V1 cytotox: inconclusive; KB-3-1 cytotox: inactive; PINK1 modulator: 4%; MCF10A rereplic: inconclusive

Results for CC(C)(C)OC(=O)N[C@@H](Cc1ccccc1)c1nnc(S(=O)(=O)Cc2ccccc2)o1 ?
12-LOX inh: 4%

How did CC1CCCCN1C(=O)CSc1nc2ccsc2c(=O)n1Cc1ccccn1 (stereo unspecified) do in these assays?
SW480 rereplic: -12%; 12-LOX inh: -3%; KB-V1 cytotox: 18µM*; KB-3-1 cytotox: inactive; PINK1 modulator: -2%[38.3 µM]; MCF10A rereplic: 2%

Results for Cc1cccc(NC(=O)c2ccccc2-c2ccccc2)c1 ?
SW480 rereplic: -3%; 12-LOX inh: 8%; KB-V1 cytotox: inactive; KB-3-1 cytotox: inactive; PINK1 modulator: 0%; MCF10A rereplic: 19%

Results for c1ccc(C2=Nn3c(nnc3-c3n[nH]c4c3CCC4)SC2)cc1 ?
SW480 rereplic: -6%; 12-LOX inh: -9%; KB-V1 cytotox: inconclusive; KB-3-1 cytotox: inactive; PINK1 modulator: 5%; MCF10A rereplic: inconclusive

What do the screens show for `COc1ccc(NC(=O)C(NC(=O)OC(C)(C)C)C(C)OCc2ccccc2)cc1` (stereo unspecified)?
SW480 rereplic: -1%; 12-LOX inh: 0%; KB-V1 cytotox: 4.1µM*; KB-3-1 cytotox: inactive; PINK1 modulator: inconclusive; MCF10A rereplic: 6%

Results for O=C(Cc1c(F)cccc1Cl)NC1CCN(c2cc(-c3ccccc3)[nH]n2)CC1 ?
12-LOX inh: -7%

What do the screens show for `COc1ccc(-c2cc(C(F)(F)F)n3nc(C(=O)Nc4c(C)n(C)n(-c5ccccc5)c4=O)cc3n2)cc1`?
SW480 rereplic: 20%; 12-LOX inh: inconclusive; KB-V1 cytotox: inactive; KB-3-1 cytotox: inconclusive; PINK1 modulator: -2%; MCF10A rereplic: 18µM*

How did FC(F)(F)Oc1ccc(Nc2nc(N3CCOCC3)nc(N3CCOCC3)n2)cc1 do in these assays?
SW480 rereplic: 21µM*; 12-LOX inh: -9%; KB-V1 cytotox: inactive; KB-3-1 cytotox: inactive; PINK1 modulator: 1%; MCF10A rereplic: inconclusive

How did CN(C)c1ccc(/C=C2\Cc3ccccc3C2=O)cc1 do in these assays?
KB-V1 cytotox: inactive; KB-3-1 cytotox: inactive; PINK1 modulator: 0%

How did CC1CCCN(c2nc3ccccc3nc2NS(=O)(=O)c2ccccc2)C1 (stereo unspecified) do in these assays?
12-LOX inh: -1%

What do the screens show for `Cc1nn(CCc2n[nH]c(=S)n2C)c(C)c1Br`?
SW480 rereplic: -3%; 12-LOX inh: inconclusive; KB-V1 cytotox: inactive; KB-3-1 cytotox: inactive; PINK1 modulator: -3%[38.3 µM]; MCF10A rereplic: 5%

Results for c1ccc2c(c1)ncn2CCCCOc1ccc2c(c1)CCC2 ?
SW480 rereplic: inconclusive; 12-LOX inh: inconclusive; KB-V1 cytotox: inconclusive; KB-3-1 cytotox: inconclusive; PINK1 modulator: 1%; MCF10A rereplic: 21µM*

How did O=C(c1nn(-c2ccccc2)c(=O)c2ccccc12)N1CCN(CCN2CCCC2)CC1 do in these assays?
12-LOX inh: 1%

What do the screens show for `Cc1ccc(C(=O)N(Cc2ccco2)C2CC2)cc1F`?
12-LOX inh: 5%

How did COc1ccc(C(=O)NC(=S)NCc2ccco2)cc1Br do in these assays?
SW480 rereplic: -5%; 12-LOX inh: 22µM*; KB-V1 cytotox: inconclusive; KB-3-1 cytotox: inactive; PINK1 modulator: 2%; MCF10A rereplic: -5%

What do the screens show for `COc1cccc(NC(=O)c2ccco2)c1`?
SW480 rereplic: -1%; 12-LOX inh: -24%; KB-V1 cytotox: inactive; KB-3-1 cytotox: inactive; PINK1 modulator: -1%; MCF10A rereplic: 2%

How did COc1ccc(C#Cc2c(-c3ccccc3)n(C)c3ccccc23)cc1 do in these assays?
SW480 rereplic: inconclusive; 12-LOX inh: inconclusive; KB-V1 cytotox: inactive; KB-3-1 cytotox: inconclusive; PINK1 modulator: 4%; MCF10A rereplic: inconclusive

What do the screens show for `CCOc1ccc(NC(=S)NCc2ccc3[nH]c(C)cc3c2)cc1`?
SW480 rereplic: -18%; 12-LOX inh: 10µM*; KB-V1 cytotox: inactive; KB-3-1 cytotox: inactive; PINK1 modulator: 1%; MCF10A rereplic: 5%

Results for CN(C(=O)COC(=O)c1n[nH]c2ccccc12)c1ccccc1 ?
SW480 rereplic: 2%; 12-LOX inh: -5%; KB-V1 cytotox: 8.2µM*; KB-3-1 cytotox: inactive; PINK1 modulator: -1%; MCF10A rereplic: 1%

Results for COc1ccc(C(=O)Nc2nc(-c3cccs3)cs2)cc1 ?
SW480 rereplic: -8%; 12-LOX inh: inconclusive; KB-V1 cytotox: 5.8µM*; KB-3-1 cytotox: inconclusive; PINK1 modulator: 6%; MCF10A rereplic: inconclusive

Results for CS(=O)(=O)N(CC(=O)Nc1ccc(C(N)=O)cc1)C1CCCCC1 ?
SW480 rereplic: -4%; 12-LOX inh: -11%; KB-V1 cytotox: inactive; KB-3-1 cytotox: inactive; PINK1 modulator: 1%; MCF10A rereplic: -2%

How did CC(=O)c1ccc(-n2nnnc2SCC(=O)N2CCc3ccccc3C2)cc1 do in these assays?
SW480 rereplic: inconclusive; 12-LOX inh: 3%; KB-V1 cytotox: 12µM*; KB-3-1 cytotox: inactive; PINK1 modulator: 0%; MCF10A rereplic: -3%

How did C=CCn1c(CNC(=O)c2cccs2)nnc1SCC(=O)c1ccc(Br)cc1 do in these assays?
SW480 rereplic: -7%; 12-LOX inh: -17%; KB-V1 cytotox: 15µM*; KB-3-1 cytotox: inactive; PINK1 modulator: -17%[38.3 µM]; MCF10A rereplic: 2%

How did CCOc1cc(C(=S)N2CCC(O)CC2)ccc1OS(=O)(=O)c1ccc(Br)cc1 do in these assays?
SW480 rereplic: -1%; 12-LOX inh: inconclusive; KB-V1 cytotox: inconclusive; KB-3-1 cytotox: inactive; PINK1 modulator: -2%[38.3 µM]; MCF10A rereplic: -2%

What do the screens show for `COc1cc(OC)cc(-c2cc3cc4c(cc3cn2)OCO4)c1`?
SW480 rereplic: 2.6µM*; KB-V1 cytotox: inconclusive; KB-3-1 cytotox: inconclusive; PINK1 modulator: 3%; MCF10A rereplic: inconclusive

How did OCCNc1nc(-c2ccccc2)c2ccccc2n1 do in these assays?
SW480 rereplic: inconclusive; 12-LOX inh: 0%; KB-V1 cytotox: inactive; KB-3-1 cytotox: inactive; PINK1 modulator: 1%; MCF10A rereplic: inconclusive
